Laboratory results reported in the GenesisPotency data set.
In all, about 290,000 compounds went through this assay and about 3,000 (1%) were called active. Rule as the data show it: active = inhibition mostly above about 36% (no sharp cut-off); inactive = mostly below about 34%. The sample as a whole holds a higher share of actives than the screen did.

Molecular target: T1, Nucleotide-binding oligomerization domain-containing protein 1, Homo sapiens (UniProt Q9Y239)
T1 sequence (whole entry): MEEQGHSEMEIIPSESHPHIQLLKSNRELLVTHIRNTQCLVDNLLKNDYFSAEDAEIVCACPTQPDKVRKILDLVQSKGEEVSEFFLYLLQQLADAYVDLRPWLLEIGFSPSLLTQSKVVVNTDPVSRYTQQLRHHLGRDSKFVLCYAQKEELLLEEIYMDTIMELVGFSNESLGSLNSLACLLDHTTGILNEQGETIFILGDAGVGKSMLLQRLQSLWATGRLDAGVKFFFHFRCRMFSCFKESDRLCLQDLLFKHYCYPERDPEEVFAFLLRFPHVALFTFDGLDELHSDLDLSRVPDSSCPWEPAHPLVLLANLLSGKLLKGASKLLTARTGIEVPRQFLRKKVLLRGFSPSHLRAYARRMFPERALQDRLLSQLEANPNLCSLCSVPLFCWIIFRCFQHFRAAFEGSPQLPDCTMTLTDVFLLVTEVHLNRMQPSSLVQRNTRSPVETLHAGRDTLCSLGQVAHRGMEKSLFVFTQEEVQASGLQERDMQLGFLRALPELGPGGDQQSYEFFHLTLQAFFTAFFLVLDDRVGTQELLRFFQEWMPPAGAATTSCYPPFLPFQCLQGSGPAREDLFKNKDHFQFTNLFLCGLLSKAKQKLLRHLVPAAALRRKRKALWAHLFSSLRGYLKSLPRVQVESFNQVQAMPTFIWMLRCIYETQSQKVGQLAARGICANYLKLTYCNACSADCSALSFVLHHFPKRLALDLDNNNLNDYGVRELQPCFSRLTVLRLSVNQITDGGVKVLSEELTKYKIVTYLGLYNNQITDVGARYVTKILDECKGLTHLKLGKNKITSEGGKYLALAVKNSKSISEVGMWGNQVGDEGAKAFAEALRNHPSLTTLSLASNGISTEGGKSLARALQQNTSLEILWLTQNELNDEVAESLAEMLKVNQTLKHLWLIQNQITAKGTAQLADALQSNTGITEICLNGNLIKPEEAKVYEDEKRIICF
Assay: NOD1 signaling inhibitors, primary screen, cell-based, luminescence, uHTS (AID 1578)

outcome, active:
Br.CCCCCCCn1c2c(c(=N)c3c1CCC3)CCCC2, O=C(CCl)N(Cc1ccccc1)c1ccccc1, CCCc1cc(=O)n2[nH]cc(-c3ccc(Cl)cc3)c2n1, Cc1ccc(C)c(N2CCN(C(=O)CCS(=O)(=O)c3ccc4c(c3)NC(=O)C(C)S4)CC2)c1 (stereo not drawn), Nc1ncnc(NCc2ccc(F)cc2)c1[N+](=O)[O-], CC1CCC/C=C/C(=O)c2c(O)cc(O)cc2CC(=O)O1 (stereo not drawn), CC1=Nc2ccccc2/C1=C/c1sc(=N)n(-c2nccs2)c1O, O=C(N/N=C(\c1ccccc1)c1cccnc1)c1cccc(F)c1, CC(C)(C)C(=O)Nc1ccc(NC(=O)c2ccco2)nc1, COc1ccc2cc3c(N)nn(C(=O)c4cccc(F)c4)c3nc2c1, Cc1ccc(C(=O)N/N=C/c2ccc([N+](=O)[O-])s2)cc1, Cn1c(Sc2ccc(Br)cc2)c(C=O)c2ccccc21, O=C(NCC1CCN(Cc2ccc(Cl)cc2)CC1)C1CCCN(c2ncnc3c2nc2n3CCCCC2)C1 (stereo not drawn), O=C(N/N=C/c1ccc([N+](=O)[O-])s1)c1cccc(Br)c1, Cn1c2ccccc2c(=O)c2c(=O)n(C3CCCCC3)c(-c3ccco3)nc21, CC1=C(C(=O)OCc2ccc3c(c2)OCO3)C(c2ccc(F)cc2)NC(=O)N1 (stereo not drawn), COCCOC(=O)c1[nH]c2c(c1C)C(=O)CC(c1cc(OC)c(OC)c(OC)c1)C2 (stereo not drawn), COc1ccc(CNC(=O)c2cc3c(C)nc4ccccc4c3o2)c(OC)c1, CCOC(=O)c1sc(NC(=O)c2cc(-c3ccccc3C)nc3ccccc23)c(C#N)c1C, O=c1c2cc(Cl)ccc2nc(-c2ccc(Cl)c(Cl)c2)n1O, O=C(Nc1ccccc1C(=O)O)c1cc(S(=O)(=O)Nc2ccccc2)ccc1Cl, O=C(Nc1nnc(-c2cccs2)o1)c1cccc(Oc2ccccc2)c1, O=C(N/N=C/c1ccccn1)c1cc(-c2ccccc2)nc2ccccc12, O=C(CSc1nnc2c(n1)[nH]c1ccccc12)NC1CCCCC1, Cc1ccc(C(C)C)c(OCc2ccc(C(=O)N/N=C/c3ccc(C(=O)O)cc3)cc2)c1, CNC(=O)c1nnsc1S(=O)(=O)c1ccc(Cl)cc1, O=C(CSc1n[nH]c(-c2ccccn2)n1)Nc1cccc(Cl)c1, Cc1ccccc1-c1nc(CSc2nc3c(c(=O)[nH]2)CCC3)c(C)o1, O=C(O)CCSc1nnc(-c2ccc3c(c2)OCO3)o1, CCOc1ccc2nc(NC(=O)c3ccccn3)sc2c1, S=C(NCCc1ccccc1)Nc1cccc2cnccc12, O=C(NC1CCCCC1)C(c1cccnc1)N(C(=O)CCl)c1ccccc1Cl (stereo not drawn), C=CCN(CC=C)C(=S)NC(=O)c1ccc(-c2ccccc2)cc1, O=C(Nc1ccccn1)C1CCN(c2ncnc3c2nc2n3CCCCC2)CC1, COc1ccc(-c2cc(C(F)(F)F)nc(S(=O)(=O)CCCC(=O)Nc3cccc(O)c3)n2)cc1OC, O=C(Oc1c(Cl)cc(Cl)c2cccnc12)c1ccco1, N#C/C(=C(/O)COC(=O)COc1cccc(Br)c1)c1nc2ccccc2[nH]1, COCCn1c(C)cc(C(=O)COc2ccc(C)nc2[N+](=O)[O-])c1C
